Laboratory results published in PubChem BioAssay (EPA / NIEHS).
Calls of active or inactive are those of the source. Rule for the calls: active = hit-call score of the fitted dose curve at least 0.9, where 1 is the maximum; inactive = score below 0.9.

Each compound was assayed on UDP glucuronosyltransferase (UGT1A1), UGT1A1 (gene 54658) (assay: LTEA_HepaRG_UGT1A1: Life Technologies and Expression Analysis (LTEA) Assay for UDP glucuronosyltransferase (UGT1A1) using HepaRG (AID 2283538)). Details: mRNA level, 48 h; actives raise or lower the signal.
Experimental: LTEA_HepaRG is a cell based, multiplexed-readout assay that uses HepaRG, a human liver cell line, with measurements taken at 48 hours after chemical dosing on a 96-well plate.LTEA_HepaRG_UGT1A1 is one of 102 assay component(s) measured in the LTEA HepaRG cell culture assay. It is a marker of Steatosis/NR mediated metabolism.Data from the assay component LTEA_HepaRG_UGT1A1 was analyzed into 1 endpoint. This assay endpoint, LTEA_HepaRG_UGT1A1, was analyzed with bidirectional fitting relative to DMSO as the negative control and baseline of activity. Using a type of inducible reporter, measures of mRNA induction for gain or loss-of-signal activity can be used to understand regulation of transcription factor activity. To generalize the intended target to other relatable targets, this assay endpoint is annotated to the transferase intended target family, where the subfamily is glucuronosyltransferase.
A total of 1060 chemcials from the ToxCast library were tested in eight-point concentration-response experiments. Cell culture and cytotoxicity assays were conducted at Thermo Fisher Scientific's Custom Services facility (Madison, WI). A single lot of human HepaRG cells (Thermo Fisher Scientific, Frederick, MD) was used for the cell culture experiments. 96-well format collagen type I coated plates of human HepaRG cells were prepared using established methods. Briefly, cryopreserved HepaRG cells were thawed, plated at a density of approximately 100,000 cells/well in HepaRG Thaw, Plate, and General Purpose media (HPRG770, Thermo Fisher Scientific), and incubated for 48 hours. 0.5% DMSO was selected as vehicle control to balance the requisite need of DMSO in HepaRG cultures to maintain differentiation (for example, baseline metabolism, proportions of hepatocytes vs. cholangiocytes), while enabling further hepatic receptor pathway activation (for example, PXR and CAR) in response to chemical exposure. 48 hours after plating, the culture medium was replaced with HepaRG Serum-Free Incudtion Media. Cells were exposed to each test chemical in duplicate and maintained in CO2 incubators for another 48 hours. Chemical plates were thawed to room temperature and 200x concentrations of treatment groups were prepared. 8-point conentration-reponse curves were made with the highest exposure at 100 uM, followed by half-log dilutions, all in 0.5% DMSO. Each test plate contained variouse controls, induction positive controls (1mM phenobarbital), cytotoxicity positive controls ([…] aflatoxin B1), vehicle controls (0.5% DMSO), and total lysis controls (0.5% DMSO). Cell morphology images were taken using an Essen IncuCyte FLR automated microscope, with six 96-well plates imaged in about 24 minutes. Images were captured and exported and JPEG files. Spent culture media was transfered to black-well plates for the LDH assay, and remaining media was sorted at -80 C for later use. Cells were treated with RLT buffer and frozen until shipped for gene expression analysis. Total RNA was isolated from the cell suspension in 75 uL of Buffer RLT (Qiagen, Germantown, MD 20874) by Quintiles/Expression Analysis (Durham, NC) using a custom isolation procedure. Total RNA from each plate well was transferred to a preamplification plate. Fluidigm's 96.96 Dynamic ArrayTM (Fluidigm, Amsterdam, the Netherlands) technology was used for gene expression analyses by quantitative reverse transcription polymerase chain reaction (qRT-PCR, performed by Quintiles/Expression Analysis, Durham, NC)89. Standard TaqManTM Assays (Applied Biosystems/ThermoFisher Scientific, Foster City, CA) were used to assess the expression of 93 genes selected based on their selectivity and sensitivity to important hepatic receptors known to be modulated by environmental chemicals; importance in human hepatocyte functionality; and hepatotoxicity. […]
With `OCCO` the outcome was “inactive”. In the case of `CN(C)c1ccc(C(=C2C=CC(=[N+](C)C)C=C2)c2ccc(N(C)C)cc2)cc1`, the AC50 is reported as 16.8 µM (active). With `Cc1ccc2oc(CN(Cc3ccccc3)C(=O)Nc3c(F)cc(F)cc3F)c(-c3ccc(Cl)cc3)c2c1` the outcome was “inactive”. In the case of `Clc1ccccc1C(c1ccccc1)(c1ccccc1)n1ccnc1`, the AC50 is reported as 28 µM (active). With `CO[C@H]1/C=C/O[C@@]2(C)Oc3c(C)c(O)c4c(O)c(c(/C=N/N5CCN(C)CC5)c(O)c4c3C2=O)NC(=O)/C(C)=C\C=C\[C@H](C)[C@H](O)[C@@H](C)[C@@H](O)[C@@H](C)[C@H](OC(C)=O)[C@@H]1C` the AC50 was 0.395 µM (active). For `O=C1CCC(C2CCCCC2)CC1`, the outcome was “inactive”. With `CCCCOC(=O)CC(CC(=O)OCCCC)(OC(C)=O)C(=O)OCCCC` the outcome was “inactive”. For `CCCCCc1ccc(N)cc1`, the outcome was “inactive”. In the case of `CC(C)(O)c1ccc(CNC(=O)c2cccnc2Oc2ccc3nonc3c2)cc1`, the AC50 is reported as 9.41 µM (active). For `CCCCCCCCCCCC[N+](C)(C)C`, the AC50 was 88.3 µM (active). `O=C(O)c1ccccc1-n1cc(C(=O)O)c(=O)c2cc(Nc3c(F)cc(F)cc3Cl)c(Cl)cc21` was tested, and the outcome was “inactive”. With `CC(C)(C)c1csc(-c2cc3cc(OCc4ccccc4CC(=O)O)ccc3o2)n1` the AC50 was 85.5 µM (active). `OC12N=C(c3ccccc3)SC1Cc1cc(Cl)ccc12` (stereo not given) was tested, and the AC50 was 2.54 µM (active). With `CCCCOC(=O)c1ccc(O)cc1` the outcome was “inactive”. For `C[C@]12CC[C@@H]3c4ccc(O)cc4CC[C@H]3[C@@H]1CC[C@H]2O`, the AC50 was 2.42 µM (active). `CN1C(=O)N(c2ccccc2Br)Cc2cnc(Nc3ccc4c(c3)OCC(CO)O4)nc21` (stereo not given) was tested, and the AC50 was 85.6 µM (active). For `CCCOC(=O)c1cc(O)c(O)c(O)c1`, the AC50 was 1.73 µM (active). With `O=c1[nH]sc2ccccc12` the outcome was “inactive”. With `CC[C@@H]1C[C@H](N(Cc2cc(C(F)(F)F)cc(C(F)(F)F)c2)C(C)=O)c2cc(C(F)(F)F)ccc2N1C(=O)OC(C)C` the AC50 was 0.546 µM (active). With `COc1cc(C(=O)NC2CCN(C)CC2)ccc1Nc1ncc2c(n1)N(C1CCCC1)CC(F)(F)C(=O)N2C` the AC50 was 21 µM (active). In the case of `O=C(OCCCCCCOC(=O)c1ccccc1)c1ccccc1`, the outcome is reported as “inactive”. With `Cc1cccc2ccccc12` the outcome was “inactive”. With `CN(C[C@@H](CC[N+]12CCC(C3CCCCC3)(CC1)CC2)c1ccc(Cl)c(Cl)c1)C(=O)c1cc(C(F)(F)F)cc(C(F)(F)F)c1` the AC50 was 6.65 µM (active). With `O=C1c2ccccc2C(=O)N1CCc1noc(-c2ccc(CN3CCCCCC3)s2)n1` the AC50 was 17.8 µM (active). `CC1=CC(=O)/C(=C(/C)O)C(=O)O1` was tested, and the outcome was “inactive”. For `O=c1c(-c2ccc(O)cc2)coc2cc(O)cc(O)c12`, the outcome was “inactive”. For `Cc1oc2c(NC(=O)c3c(Cl)cccc3Cl)cccc2c1C(C)(C)O`, the AC50 was 50 µM (active). `Cc1c2ccccc2c(C)c2c1ccc1ccccc12` was tested, and the AC50 was 0.714 µM (active). `c1ccc2ccccc2c1` was tested, and the AC50 was 17.4 µM (active). With `CCCCCCCCN(C)CCCCCCCC` the outcome was “inactive”. With `CCCCCCCC[Si](OCC)(OCC)OCC` the outcome was “inactive”. For `O=c1ccc2ccccc2o1`, the AC50 was 65.4 µM (active). `COc1ccc2cc(S(=O)(=O)N[C@H](CC(=O)N[C@H](Cc3ccc(CN4[C@H](C)CCC[C@@H]4C)cc3)C(=O)N(C)C(C)C)c3ccc4c(c3)OCO4)ccc2c1` was tested, and the AC50 was 26 µM (active). `O=C(O)c1ccccc1C(=O)OCc1ccccc1` was tested, and the AC50 was 24.3 µM (active). `CCN(Cc1cccc(S(=O)(=O)O)c1)c1ccc(C(=C2C=CC(=[N+](CC)Cc3cccc(S(=O)(=O)O)c3)C=C2)c2ccccc2S(=O)(=O)[O-])cc1` was tested, and the outcome was “inactive”. In the case of `CCN(CC)C(=O)c1cc(S(=O)(=O)Cc2ccccc2)c(N2CCC(c3ccccc3)CC2)cc1N(CC)CCN(C)C`, the AC50 is reported as 19 µM (active). `COCC(C)OCC(C)OCC(C)O` (stereo not given) was tested, and the outcome was “inactive”. In the case of `O=C=NCCCCCCN=C=O`, the outcome is reported as “inactive”. `O=C(Nc1ccc(Cl)cc1)Nc1ccc(Cl)c(Cl)c1` was tested, and the AC50 was 14.9 µM (active). `Cc1cn([C@H]2C[C@H](N=[N+]=[N-])[C@@H](CO)O2)c(=O)[nH]c1=O` was tested, and the outcome was “inactive”.
